Here are results for nine compounds from PubChem BioAssay (NCI).

Compounds without any hit were thinned out: in the full panel of roughly 83,000, 20% have a hit.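 Growth was measured after 48 h exposure to one concentration of compound in 96-well plates. Values under 10 count as active.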 Values without a mark were called inactive. Calls of active or inactive are those of the source.

Some test systems named below: HCT-15 colon; HT29 colon; SNB-75 CNS; SNB-19 CNS; U251 CNS; PC-3 prostate; SK-MEL-5 melanoma; UACC-62 melanoma; LOX IMVI melanoma; SK-MEL-28 melanoma; SK-MEL-2 melanoma; EKVX NSCLC; SN12C renal; UO-31 renal; ACHN renal; A498 renal; CCRF-CEM leukemia; MOLT-4 leukemia; TK-10 renal; CAKI-1 renal.
What all share (experiment): NCI-60 one-dose screen, 48 h (100 = growth as untreated, 0 = no growth, -100 = all killed)
What all share (settings): 10 µM unless noted

For `C=C1C(=O)O[C@H]2[C@H]1CC/C(COC(=O)CCCc1c[nH]c3ccccc13)=C\CC[C@@]1(C)O[C@@H]21`, the growth in the assay on HCT-15 colon was 7.56% (active); in the assay on HT29 colon, 21.7%; with SNB-75 CNS it was 76.4%; with SNB-19 CNS, 71.2%; with U251 CNS it was 56.4%; in the assay with PC-3 prostate, 50.7%. The growth with SK-MEL-5 melanoma was 71.5%; in the assay on UACC-62 melanoma, 70.1%; in the assay on LOX IMVI melanoma, -3.89% (active); in the assay with SK-MEL-28 melanoma, 92.6%; in the assay on SK-MEL-2 melanoma it was 88.4%; in the assay on EKVX NSCLC, 74.3%. Further, the growth is 54.8% in the assay on SN12C renal; 58.5% in the assay on UO-31 renal; 59.5% with ACHN renal; 103% in the assay with A498 renal; 1.43% (active) in the assay on CCRF-CEM leukemia; 3.73% (active) in the assay with MOLT-4 leukemia.
Turning to `Nc1nc(N)nc(NCc2ccccc2)n1`, the growth in the assay with HCT-15 colon is 97.6%; in the assay on HT29 colon, 101%; with SNB-75 CNS, 96.5%; with SNB-19 CNS it was 107%; in the assay on U251 CNS, 105%; with PC-3 prostate it was 105%. The growth in the assay on SK-MEL-5 melanoma was 103%; in the assay on UACC-62 melanoma it was 101%; in the assay on LOX IMVI melanoma, 101%; in the assay on SK-MEL-28 melanoma, 106%; in the assay on SK-MEL-2 melanoma, 112%; in the assay on EKVX NSCLC, 99.3%. Besides, the growth with UO-31 renal was 91.1%; with TK-10 renal, 95.8%; with ACHN renal it was 106%; in the assay on CAKI-1 renal, 99.7%; in the assay with A498 renal, 105%; in the assay on CCRF-CEM leukemia, 109%. Also, the growth with MOLT-4 leukemia is 95.4%.
As for `Fc1ccc(-n2cc(COc3ncnc4sc5c(c34)CCCC5)nn2)cc1Cl`, the growth in the assay with HCT-15 colon is 100%; in the assay on HT29 colon, 97.3%; with SNB-75 CNS it was 90.5%; in the assay with SNB-19 CNS, 94.7%; in the assay with U251 CNS, 99.7%; with PC-3 prostate it was 89.5%. Moreover, the growth in the assay with SK-MEL-5 melanoma is 103%; in the assay with UACC-62 melanoma it was 92.2%; in the assay with LOX IMVI melanoma, 93.7%; with SK-MEL-28 melanoma, 110%; in the assay on SK-MEL-2 melanoma, 103%; with EKVX NSCLC, 94.1%. The growth with SN12C renal is 98.7%; in the assay with UO-31 renal, 82.3%; in the assay on CAKI-1 renal it was 92.7%; with CCRF-CEM leukemia it was 89%; in the assay on MOLT-4 leukemia, 98.8%.
As to `COC(=O)C1=C(C(=O)ONCCN(C)C)C2C=CC1(C(Cc1ccccc1)Nc1ccc(F)cc1)O2` (centres undefined), the growth is 48.1% in the assay on HCT-15 colon; 75.1% with HT29 colon; 106% in the assay on SNB-75 CNS; 105% with SNB-19 CNS; 100% with U251 CNS; 105% in the assay with PC-3 prostate. For the same compound, the growth in the assay with SK-MEL-5 melanoma was 105%; in the assay on UACC-62 melanoma, 90.9%; in the assay with LOX IMVI melanoma it was 96.3%; in the assay on SK-MEL-28 melanoma, 96.1%; in the assay on SK-MEL-2 melanoma, 97%; with EKVX NSCLC, 102%. In addition, the growth with SN12C renal was 87%; in the assay with UO-31 renal, 81%; with ACHN renal it was -18.8% (active); with CAKI-1 renal, 88%; with CCRF-CEM leukemia, 2.02% (active); in the assay with MOLT-4 leukemia, 30.6%.
For `COc1nccnn1`, the growth in the assay with HCT-15 colon is 98.1%; in the assay with HT29 colon, 97.8%; in the assay on SNB-75 CNS, 96.5%; in the assay with SNB-19 CNS it was 91.2%; in the assay on U251 CNS, 100%; with PC-3 prostate it was 87.1%. Further, the growth in the assay with SK-MEL-5 melanoma is 104%; in the assay on UACC-62 melanoma it was 98.9%; in the assay on LOX IMVI melanoma, 94.9%; in the assay with SK-MEL-28 melanoma, 102%; in the assay on SK-MEL-2 melanoma, -31.3% (active); in the assay with EKVX NSCLC it was 107%. Further, the growth in the assay on UO-31 renal was 100%; in the assay with TK-10 renal it was 93.3%; in the assay on ACHN renal, 100%; with CAKI-1 renal, 108%; in the assay with A498 renal it was 92.9%; with CCRF-CEM leukemia, 99.8%. Also, in the assay with MOLT-4 leukemia, the growth is 106%.
Take `CC(C)C1C2=C(NCCN1C(=O)Cc1ccccc1)C(C)(C)N(Cc1ccccc1)C2=O` (centres undefined): the growth is 95.4% with HCT-15 colon; 109% with HT29 colon; 85.3% in the assay on SNB-75 CNS; 96.8% with SNB-19 CNS; 103% in the assay on U251 CNS; 93.2% in the assay on PC-3 prostate. The growth was 104% in the assay with SK-MEL-5 melanoma; 92.4% with UACC-62 melanoma; 101% with LOX IMVI melanoma; 104% with SK-MEL-28 melanoma; 94.3% in the assay with SK-MEL-2 melanoma; 94.5% with EKVX NSCLC. Also, the growth in the assay on SN12C renal is 98.5%; in the assay with UO-31 renal, 87.3%; with ACHN renal, 101%; in the assay with CAKI-1 renal, 84.2%; in the assay on CCRF-CEM leukemia it was 111%; with MOLT-4 leukemia, 96.8%.
Take `O=C(Nc1nc(-c2ccc(Br)cc2)cs1)c1cc(-c2ccc(Br)cc2)nc2ccc(Cl)cc12`: the growth is 81.6% in the assay with HCT-15 colon; 72.6% with HT29 colon; 87.3% with SNB-75 CNS; 86.7% in the assay with SNB-19 CNS; 76.8% in the assay with U251 CNS; 72.8% in the assay on PC-3 prostate. Further, the growth in the assay with SK-MEL-5 melanoma is 91.2%; in the assay on UACC-62 melanoma, 77.8%; in the assay on LOX IMVI melanoma, 94.8%; in the assay on SK-MEL-28 melanoma it was 95.9%; with SK-MEL-2 melanoma, 93.9%; with EKVX NSCLC, 77.8%. Also, the growth was 85.1% in the assay on SN12C renal; 64.2% with UO-31 renal; 85% in the assay on ACHN renal; 79.3% in the assay with CAKI-1 renal; 77.8% in the assay on CCRF-CEM leukemia; 80.6% in the assay with MOLT-4 leukemia.
Regarding `O=C(N/N=C/c1cccnc1)c1ccccc1Nc1cccc(C(F)(F)F)c1`, the growth with HCT-15 colon was 71.7%; with HT29 colon it was 91.7%; with SNB-75 CNS, 83%; in the assay with SNB-19 CNS, 84.8%; in the assay on U251 CNS it was 92.1%; in the assay on PC-3 prostate, 88.8%. The growth is 74.3% with SK-MEL-5 melanoma; 102% in the assay with UACC-62 melanoma; 78.6% with LOX IMVI melanoma; 85.5% in the assay on SK-MEL-28 melanoma; 101% in the assay on SK-MEL-2 melanoma; 89.2% with EKVX NSCLC. In addition, the growth in the assay with SN12C renal was 159%; in the assay on UO-31 renal, 76.4%; in the assay with ACHN renal, 100%; in the assay with CAKI-1 renal it was 79.6%; in the assay with A498 renal, 75.6%; in the assay on CCRF-CEM leukemia, -52.4% (active). Also, the growth in the assay with MOLT-4 leukemia is 62.7%.
On to `O=c1[nH]c(=O)[nH]c(=S)[nH]1`, for which the growth in the assay on HCT-15 colon was 103%; with HT29 colon it was 99.1%; with SNB-75 CNS, 96.5%; with SNB-19 CNS, 101%; with U251 CNS, 103%; in the assay on PC-3 prostate, 102%. Moreover, the growth is 102% with SK-MEL-5 melanoma; 96.1% with UACC-62 melanoma; 98.1% in the assay with LOX IMVI melanoma; 102% in the assay with SK-MEL-28 melanoma; 103% in the assay on SK-MEL-2 melanoma; 97.8% in the assay with EKVX NSCLC. Besides, the growth with UO-31 renal is 89.2%; with TK-10 renal, 95.8%; with ACHN renal, 94.3%; in the assay with CAKI-1 renal, 94.9%; with CCRF-CEM leukemia, 101%; in the assay on MOLT-4 leukemia, 105%.
